# Screens (PubChem BioAssay)
# Sampled rows, rich in hits. Any-hit rate of the full collection: about 2.2%.
# Giardia FBPA inh: qHTS Assay for Inhibitors of Fructose-1,6-bisphosphate Aldolase from Giardia Lamblia | A8B2U2 | purified Giardia FBPA | Potency, µM (titrated, usually from 59.6 µM), for inactives: at the highest dose activity, negative = inhibition, most hits filed as inhibitors | actives 0.71% (n = 290,000) | AID 2451, 2010; active = well fitted inhibition curve with a large enough effect; inconclusive = small, poorly fitted or top-dose-only effect, or effect the other way; also: nearly all actives have a fitted effect of over 55% in size
# Target sequence (A8B2U2 whole entry, looked up): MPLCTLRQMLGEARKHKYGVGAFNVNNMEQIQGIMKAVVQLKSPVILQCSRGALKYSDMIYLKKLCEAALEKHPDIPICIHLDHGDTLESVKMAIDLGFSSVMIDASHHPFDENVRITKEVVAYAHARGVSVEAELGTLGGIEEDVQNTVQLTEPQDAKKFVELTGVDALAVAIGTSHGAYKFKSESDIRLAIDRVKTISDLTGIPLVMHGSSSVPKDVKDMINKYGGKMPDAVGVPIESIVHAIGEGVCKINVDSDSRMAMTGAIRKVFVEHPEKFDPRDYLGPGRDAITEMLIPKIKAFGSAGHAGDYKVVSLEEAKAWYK
#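 40 nM FBPA preincubated 10 min at RT with compound (up to 57.5 uM final), then substrate plus GAPDH/TPI/NAD/arsenate coupling and diaphorase/resazurin added. Fluorescence read after 20 min at RT, 525/598 nm.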
# Vaccinia mCherry: qHTS for Stage-Specific Inhibitors of Vaccinia Orthopoxvirus: mCherry Reporter Primary qHTS | Vaccinia virus mCherry reporter infection, fluorescence | Potency, µM (top dose mostly 36.5 µM), without a hit: at the top dose activity change, negative = inhibition, hits mostly inhibitors | actives 0.63% (n = 310,000) | AID 720579, 2013; calls by dose curve; tested in A549 cells; also: nearly all actives have a fitted effect of over 35% in size
# FMDV inh: High Throughput Screening for Foot and Mouth Disease Virus Antivirals | FMDV antiviral cell-based qHTS | Potency, µM (highest dose often 57.9 µM), without a hit: at the highest dose activity change, negative = inhibition, most hits filed as inhibitors | actives 1.2% (n = 410,000); calls by dose curve; tested in HEK293T cells; also: read-out not given here; nearly all actives have a fitted effect of over 45% in size
# VACV Venus inh: qHTS for Stage-Specific Inhibitors of Vaccinia Orthopoxvirus: Venus Reporter Primary qHTS. AID 720580, 2013. Vaccinia virus Venus reporter expression, fluorescence. actives 0.46% (n = 330,000). Potency, µM (series often up to 36.5 µM), for the others: top-dose activity change, negative = inhibition, hits mostly inhibitors; calls by dose curve; tested in A549 cells; also: nearly all actives have a fitted effect of over 30% in size
# * = called active by the depositor; i = inactive; u = inconclusive; x = not tested or not shown; ! = not confirmed by another sample; [ ] = another dose, or the depositor's remark. % is scaled to controls: 0 for no effect and ±100 for the full control effect; potency is read from the fitted curve at half-maximal effect.
SMILES,Giardia FBPA inh,Vaccinia mCherry,FMDV inh,VACV Venus inh
O=C(Nc1nnc(-c2ccc(Cl)cc2)o1)c1ccc(N2C(=O)CCC2=O)cc1,23%,i,-21%,-8%
C(=C\c1nc2ccccc2s1)/c1ccc2c(c1)OCO2,x,u,x,-21%
Cc1cc(C(=O)N2CCOc3ccc(CN4CCC(Oc5cccnc5)CC4)cc3C2)c(C)o1,x,-9%,-23%,3%
COc1ccc(/C=C/C(=O)c2ccc([N+](=O)[O-])o2)cc1,x,u,25µM*,u
COc1c(O)c(O)c2cc(OC)c3c(OC)cc(=O)c4c5c(=O)c(OC)c(C(C)=O)c6c5c(c1CC=6C)c2c34,-19%,x,x,x
Cc1ccc(-c2nnc3ccc(SCC(=O)c4ccccc4)nn23)cc1,x,-25%,x,u
CC1CC=CC2C1C(=O)N(Cc1ccccc1)C2c1cccc([N+](=O)[O-])c1 (configuration not stated),0%,x,x,x
Cc1cc(C)c2nc(-c3ccccn3)cc(C(=O)NCc3ccc(S(N)(=O)=O)cc3)c2c1,0%,-4%,-19%,-15%
Cc1ccc(-n2c(SCC(N)=O)nc3c(c2=O)C2(CCCC2)Cc2ccccc2-3)cc1,18%,i,22µM*,-24%
COc1ccccc1CCNCc1cc2cccc(C)c2nc1-c1cccs1,x,-9%,-2%,-3%
Cc1oc(C)c(C(=O)Nc2ccccc2)c1C,0%,x,x,x
Cc1cccc(Cl)c1OCCN1CCCC1,25µM*,-3%,-25%,0%
COc1cc(-n2c(=S)[nH]c3ccccc3c2=O)c(Cl)cc1Cl,-6%,x,53%,u
O=C(NCCc1nc2ccccc2n1CCOc1ccccc1)C1CCCCC1,x,-11%,x,-14%
COC(=O)NC(CC(C)=O)c1ccc2c(c1)OCO2 (configuration not stated),-1%[12.9 µM],x,x,x
Cc1cc(Nc2ccc3c(c2)OCCO3)c2cc(Cl)ccc2n1,-16%,-27%,40µM*,-16%
CC(C)CC(N)c1cn([C@@H](CCC(=O)O)C(=O)N2CCNCC2)nn1 (some centres not stated),7%,i,-5%,-5%
Cn1c(=O)[nH]c(=O)c2c1nc([N+](=O)[O-])n2Cc1ccccc1,14µM*,u,7.9µM*,10µM*
CCCOc1ccc(-c2cnc(N)s2)cc1,17%,4.5µM*,31%,5µM*
CC(C)(C)c1ccc(C(=O)Nc2ccc(C(=O)OCc3cc(=O)n4ccsc4n3)cc2)cc1,x,u,14µM*,-25%
CNc1nc(C#N)nc(Nc2ccccc2)n1,4%,x,x,x
CC(C)c1ccc(NC(=O)c2ccc3c(c2)CCCN3S(C)(=O)=O)cc1,x,u,10µM*,u
COC(=O)c1ccc(/C=N/Nc2nc(-c3ccc(C)cc3)cs2)cc1,6%,13µM*,-1%,u
Cc1c(C(=O)Nc2ccc3c(c2)OCCO3)sc2nc(-c3ccccc3)cn12,-2%,u,16µM*,-28%
CCOc1cc(/C=C\c2[nH]c(=O)[nH]c(=O)c2[N+](=O)[O-])ccc1OC(C)CC (configuration not stated),21%,x,8.9µM*,x
SMILES,Giardia FBPA inh,Vaccinia mCherry,FMDV inh,VACV Venus inh
CCCCCS(=O)(=O)c1oc(-c2cccs2)nc1S(=O)(=O)c1ccc(C)cc1,x,-27%,28µM*,-28%
CNCCc1c[nH]c2ccc(O)cc12,2µM*,i,0%,-7%
CCc1nc2cc(C(=O)N3CCCN(C=O)CC3)cc(NC(=O)c3ccccc3OC)c2n1C,x,-7%,-1%,0%
Oc1cccc(/C=N/Nc2ccc(Cl)nn2)c1,-10%,x,28%,x
CC1=C/C(=N\OS(=O)(=O)c2ccccc2)C(C(C)C)=CC1=O,11µM*,-20%,28µM*,-2%
COc1ccc(OC)c(NC(=O)CSc2c3c(nc4ccccc24)CCCC3)c1,x,u,u,-20%
O=C(O)CC[C@H](NC(=O)c1ccccc1C(=O)O)C(=O)O,-3%,x,x,x
CCCCn1nnc(NC(=S)NC(=O)c2ccc(OCC)c([N+](=O)[O-])c2)n1,x,u,-12%,1.3µM*
COc1cc(=O)n2c(c1C(=O)NC(C)c1ccco1)CCN(C(=O)c1cc(C)cc(C)c1)CC2 (configuration not stated),x,-16%,28%,-12%
Cn1c(-c2cccc(F)c2)nc2c1c(=O)[nH]c(=O)n2Cc1ccccc1,-3%,u,1%,-12%
CCc1nnc(N/N=C/c2ccc(-c3ccc([N+](=O)[O-])cc3)o2)n1N,4.5µM*,u,-7%,u
CCN1CCN(Cc2ccc(NC(=O)c3ccc(C)c(NC(=O)c4ccno4)c3)cc2C(F)(F)F)CC1,3%,-2%,-25%,u
COc1ccc2nc(C)cc(SCC(=O)NNC(=O)COc3ccccc3)c2c1,3%,-15%,-12%,-7%
CCCCC/C=C\C/C=C\C/C=C\C/C=C\CCCCCC(=O)NC(C)C(=O)O (configuration not stated),1%,x,x,x
N#CC(C#N)=Cc1ccc(O)c(O)c1,14µM*!,-7%,0%,-15%
Cc1nc2c(C(=O)NC(C)c3ccccc3)cnn2c(C)c1Cc1ccccc1 (configuration not stated),x,i,u,u
COC1=C(Br)C(=O)c2ncccc2C1=O,x,-9%,35µM*,-5%
CCCCS(=O)(=O)/C=C\C=C/S(=O)(=O)CCCC,9%,x,u,11µM*
O=C(Nc1ccc2oc(Cc3ccc(Cl)cc3)nc2c1)c1cccnc1,-6%,-28%,x,u
CCc1nc(N)nc(N)c1-c1ccc(Cl)c(N=[N+]=[N-])c1,x,u,u,5.6µM*
Cc1ccc2c(c1)COc1c3ccc(C(=O)O)cc3nn1-2,0%,-4%,10µM*,-11%
Cc1cc(NC(=O)CCS(=O)(=O)c2nc(-c3ccccc3)cc(C(F)(F)F)n2)no1,2%,x,25µM*,u
COc1ccc(CN2Cc3ccccc3OC(c3ccccc3OC)C2)c(O)c1 (configuration not stated),x,-21%,-14%,-11%
CCCCN(CCCN)c1ccc(Br)cn1,x,-1%,x,-21%
COc1ccccc1-c1cc2nc(-c3ccccc3)cc(N3CCN(C(=O)c4ccoc4)CC3)n2n1,x,u,7.9µM*,u
CCOc1ccc(CN(C)C(=O)c2ccc(S(=O)(=O)N(C)c3ccccc3OC)cc2)cc1,x,x,22µM*,x
CC(CC(=O)N1CCN(c2cccc(Cl)c2)CC1)S(=O)(=O)c1ccc2c(c1)NC(=O)CO2 (configuration not stated),x,x,2.8µM*,x
COc1ccc2[nH]c(C)cc(=O)c2c1,-1%,x,-6%,-12%
CCOC(=O)C1(CCOc2ccccc2)CCN(C(=O)c2ccc(-n3cccn3)cc2)CC1,-5%,u,22µM*,-21%
